Measurements reported in PMC8222333, “AsCas12a ultra nuclease facilitates the rapid generation of therapeutic cell medicines”.
Numbering of substitutions follows the chain as printed.

B1: TACT (dsDNA)
DNA 1: GCTATCTAGTGCTCAGTACGCACTGTACTAGGAAACTTCTGGCAGGACCAGGTCATGAGATCGGAAGAGCACACGTCTGAACTCCAGTCA
DNA 2: TGACTGGAGTTCAGACGTGTGCTCTTCCGATCTCATGACCTGGTCCTGCCAGAAGTTTCCTAGTACAGTGCGTACTGAGCACTAGATAGC
RNA: AAUUUCUACUCUUGUAGAUAGGAAACUUCUGGCAGGACC
B2: AACC (dsDNA)
DNA 1: B1 DNA 1 with T26A, T29C
DNA 2: B1 DNA 2 with A62G, A65T
RNA: B1 RNA
B3: AAAG (dsDNA)
DNA 1: B1 DNA 1 with T26A, C28A, T29G
DNA 2: B1 DNA 2 with A62C, G63T, A65T
RNA: B1 RNA
B4: AAAC (dsDNA)
DNA 1: B1 DNA 1 with T26A, C28A, T29C
DNA 2: B1 DNA 2 with A62G, G63T, A65T
RNA: B1 RNA
B5: AAGA (dsDNA)
DNA 1: B1 DNA 1 with T26A, C28G, T29A
DNA 2: B1 DNA 2 with A62T, G63C, A65T
RNA: B1 RNA
B6: TCGG (dsDNA)
DNA 1: B1 DNA 1 with A27C, C28G, T29G
DNA 2: B1 DNA 2 with A62C, G63C, T64G
RNA: B1 RNA
B7: ACAA (dsDNA)
DNA 1: B1 DNA 1 with T26A, A27C, C28A, T29A
DNA 2: B1 DNA 2 with A62T, G63T, T64G, A65T
RNA: B1 RNA
B8: AACT (dsDNA)
DNA 1: B1 DNA 1 with T26A
DNA 2: B1 DNA 2 with A65T
RNA: B1 RNA
B9: AAGG (dsDNA)
DNA 1: B1 DNA 1 with T26A, C28G, T29G
DNA 2: B1 DNA 2 with A62C, G63C, A65T
RNA: B1 RNA
B10: AAGT (dsDNA)
DNA 1: B1 DNA 1 with T26A, C28G
DNA 2: B1 DNA 2 with G63C, A65T
RNA: B1 RNA
B11: AAAA (dsDNA)
DNA 1: B1 DNA 1 with T26A, C28A, T29A
DNA 2: B1 DNA 2 with A62T, G63T, A65T
RNA: B1 RNA
B12: TGCA (dsDNA)
DNA 1: B1 DNA 1 with A27G, T29A
DNA 2: B1 DNA 2 with A62T, T64C
RNA: B1 RNA
B13: TGCC (dsDNA)
DNA 1: B1 DNA 1 with A27G, T29C
DNA 2: B1 DNA 2 with A62G, T64C
RNA: B1 RNA
B14: AACA (dsDNA)
DNA 1: B1 DNA 1 with T26A, T29A
DNA 2: B1 DNA 2 with A62T, A65T
RNA: B1 RNA
B15: AACG (dsDNA)
DNA 1: B1 DNA 1 with T26A, T29G
DNA 2: B1 DNA 2 with A62C, A65T
RNA: B1 RNA
B16: ACAC (dsDNA)
DNA 1: B1 DNA 1 with T26A, A27C, C28A, T29C
DNA 2: B1 DNA 2 with A62G, G63T, T64G, A65T
RNA: B1 RNA

Target: dAsCas12a E174R (Acidaminococcus sp., UniProt U2UMQ6 1-1307, E174R;D908A;E993A;D1235A)
Assay: Spec-seq (native PAGE EMSA with sequencing of bound and unbound); 25 mM Tris-HCl pH 7.4, 150 mM KCl, 5 mM MgCl2, 10% glycerol, 1 mM DTT, 40 ng/uL salmon sperm DNA; 400 nM Cas12a, 480 nM crRNA, 50 nM library, 37 C 1 h; native PAGE at room temperature; high values mean tight binding
Conditions: protein: recombinant
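Also: relative affinity from the bound to unbound sequence frequency ratio in Spec-seq.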

Binder | binding signal
B1 | -8.98 lnKA
B6 | -8.87 lnKA
B12 | -8.93 lnKA
B13 | -8.73 lnKA

Target: dAsCas12a S542R (Acidaminococcus sp., UniProt U2UMQ6 1-1307, S542R;D908A;E993A;D1235A)
Assay: as above
Conditions: protein: recombinant

Binder | binding signal
B1 | -7.99 lnKA
B2 | -7.9 lnKA
B3 | -8.45 lnKA
B4 | -8.48 lnKA
B5 | -8.52 lnKA
B6 | -8.02 lnKA
B7 | -8.6 lnKA
B8 | -8.54 lnKA
B9 | -8.67 lnKA
B10 | -8.46 lnKA
B11 | -8.41 lnKA
B12 | -8.02 lnKA
B13 | -7.76 lnKA
B14 | -8.12 lnKA
B15 | -8.29 lnKA
B16 | -8.48 lnKA

Target: d-enCas12a (Acidaminococcus sp., UniProt U2UMQ6 1-1307, E174R;S542R;K548R;D908A;E993A;D1235A)
Assay: as above
Conditions: protein: recombinant

Binder | binding signal
B1 | -2.8 lnKA
B2 | -2.33 lnKA
B3 | -5.7 lnKA
B4 | -5.25 lnKA
B5 | -5.74 lnKA
B6 | -5.8 lnKA
B7 | -5.98 lnKA
B8 | -4.69 lnKA
B9 | -5.8 lnKA
B10 | -5.71 lnKA
B11 | -5.66 lnKA
B12 | -2 lnKA
B13 | -1.44 lnKA
B14 | -2.72 lnKA
B15 | -4.8 lnKA
B16 | -5.72 lnKA

Target: d-enCas12a-Ultra (Acidaminococcus sp., UniProt U2UMQ6 1-1307, E174R;S542R;K548R;M537R;F870L;D908A;E993A;D1235A)
Assay: as above
Conditions: protein: recombinant

Binder | binding signal
B1 | -0.733 lnKA
B2 | -0.621 lnKA
B3 | -3.44 lnKA
B4 | -2.57 lnKA
B5 | -3.38 lnKA
B6 | -3.45 lnKA
B7 | -3.44 lnKA
B8 | -1.81 lnKA
B9 | -3.49 lnKA
B10 | -3.41 lnKA
B11 | -3.17 lnKA
B12 | -0.483 lnKA
B13 | -0.407 lnKA
B14 | -0.706 lnKA
B15 | -2.04 lnKA
B16 | -3.38 lnKA
